Among the data in ChEMBL document CHEMBL1961873, “Compounds: GSK PKIS; Assays: Nanosyn kinase panel” (2012) are inhibition values, retold here.

Test [1] deals with Sphingosine kinase 1 (Homo sapiens) (UniProt Q9NYA1). Particulars: at 1 µM.
In test [2] the target is T1, Sphingosine kinase 2 (Homo sapiens) (UniProt Q9NRA0).
T1 sequence (whole entry): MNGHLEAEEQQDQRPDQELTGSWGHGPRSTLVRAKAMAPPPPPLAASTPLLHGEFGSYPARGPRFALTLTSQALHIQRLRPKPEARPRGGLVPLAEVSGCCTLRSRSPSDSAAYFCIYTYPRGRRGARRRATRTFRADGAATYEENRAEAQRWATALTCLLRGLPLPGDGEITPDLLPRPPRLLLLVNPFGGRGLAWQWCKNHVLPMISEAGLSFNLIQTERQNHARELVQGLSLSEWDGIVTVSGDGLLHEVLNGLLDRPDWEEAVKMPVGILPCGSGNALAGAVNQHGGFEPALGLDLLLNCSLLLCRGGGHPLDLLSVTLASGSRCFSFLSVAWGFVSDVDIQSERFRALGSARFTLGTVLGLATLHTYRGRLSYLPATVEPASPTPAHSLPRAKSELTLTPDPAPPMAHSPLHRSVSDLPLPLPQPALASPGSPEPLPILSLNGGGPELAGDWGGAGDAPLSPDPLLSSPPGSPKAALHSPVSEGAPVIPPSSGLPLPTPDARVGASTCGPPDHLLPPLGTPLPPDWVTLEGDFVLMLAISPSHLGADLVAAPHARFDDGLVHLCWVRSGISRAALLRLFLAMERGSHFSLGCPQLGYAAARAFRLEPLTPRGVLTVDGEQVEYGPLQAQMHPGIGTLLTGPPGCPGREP
Particulars: at 0.1 µM.

For test [3], the target named is T1, Sphingosine kinase 2 (Homo sapiens). Particulars: at 1 µM.
Test [4] has as its target Casein kinase II subunit alpha (Homo sapiens) (UniProt P68400). Particulars: at 0.1 µM.
Test [5] shares this target. Particulars: at 1 µM.
The target in test [6] is T2, Inhibitor of nuclear factor kappa-B kinase subunit alpha (Homo sapiens) (UniProt O15111).
T2 sequence (whole entry): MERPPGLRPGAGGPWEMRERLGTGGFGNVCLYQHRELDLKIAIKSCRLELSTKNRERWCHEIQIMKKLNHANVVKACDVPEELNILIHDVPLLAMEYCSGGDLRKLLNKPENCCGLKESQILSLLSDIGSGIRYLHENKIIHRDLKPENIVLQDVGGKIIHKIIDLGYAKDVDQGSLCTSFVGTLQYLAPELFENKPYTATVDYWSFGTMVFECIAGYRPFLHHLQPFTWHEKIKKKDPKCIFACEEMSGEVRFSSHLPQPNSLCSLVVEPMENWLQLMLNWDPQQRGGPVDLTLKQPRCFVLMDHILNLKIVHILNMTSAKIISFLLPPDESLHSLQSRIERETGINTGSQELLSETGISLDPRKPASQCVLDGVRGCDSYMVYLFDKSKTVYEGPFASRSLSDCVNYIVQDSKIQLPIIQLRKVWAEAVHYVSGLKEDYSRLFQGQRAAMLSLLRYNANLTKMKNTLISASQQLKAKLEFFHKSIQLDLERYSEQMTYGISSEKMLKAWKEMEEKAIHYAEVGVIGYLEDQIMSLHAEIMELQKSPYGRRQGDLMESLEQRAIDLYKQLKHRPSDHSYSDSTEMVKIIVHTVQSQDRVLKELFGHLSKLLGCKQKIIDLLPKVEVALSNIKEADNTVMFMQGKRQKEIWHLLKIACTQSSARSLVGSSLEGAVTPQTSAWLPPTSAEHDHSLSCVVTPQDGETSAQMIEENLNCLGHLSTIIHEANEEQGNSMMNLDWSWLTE
Particulars: at 0.1 µM.

The target of test [7] is T2, Inhibitor of nuclear factor kappa-B kinase subunit alpha (Homo sapiens). The note with it: at 1 µM.
Test [8] concerns the target T3, Inhibitor of nuclear factor kappa-B kinase subunit beta (Homo sapiens) (UniProt O14920).
T3 sequence (whole entry): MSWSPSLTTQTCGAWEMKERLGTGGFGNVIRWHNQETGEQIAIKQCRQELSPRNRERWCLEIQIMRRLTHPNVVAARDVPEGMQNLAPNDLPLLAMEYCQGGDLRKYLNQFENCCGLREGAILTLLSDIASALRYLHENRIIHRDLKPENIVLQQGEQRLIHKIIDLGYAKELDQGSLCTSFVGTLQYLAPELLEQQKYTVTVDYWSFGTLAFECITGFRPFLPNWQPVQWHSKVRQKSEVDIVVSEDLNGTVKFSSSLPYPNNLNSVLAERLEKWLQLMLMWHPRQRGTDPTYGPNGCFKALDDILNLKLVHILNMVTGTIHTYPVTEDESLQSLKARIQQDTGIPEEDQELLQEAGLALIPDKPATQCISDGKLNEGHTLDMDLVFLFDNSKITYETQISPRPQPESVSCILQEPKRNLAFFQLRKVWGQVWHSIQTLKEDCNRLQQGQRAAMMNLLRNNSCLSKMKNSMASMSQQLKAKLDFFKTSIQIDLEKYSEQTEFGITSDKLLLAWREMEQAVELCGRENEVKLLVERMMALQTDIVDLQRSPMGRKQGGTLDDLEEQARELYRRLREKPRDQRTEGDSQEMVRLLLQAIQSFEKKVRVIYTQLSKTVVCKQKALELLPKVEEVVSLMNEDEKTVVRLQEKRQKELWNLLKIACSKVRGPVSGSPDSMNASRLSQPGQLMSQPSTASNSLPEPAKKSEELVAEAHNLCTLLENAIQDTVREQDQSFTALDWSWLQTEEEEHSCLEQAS
The note with it: at 0.1 µM.

The target in test [9] is T3, Inhibitor of nuclear factor kappa-B kinase subunit beta (Homo sapiens). The note with it: at 1 µM.
Test [10] deals with T4, Inhibitor of nuclear factor kappa-B kinase subunit epsilon (Homo sapiens) (UniProt Q14164).
T4 sequence (whole entry): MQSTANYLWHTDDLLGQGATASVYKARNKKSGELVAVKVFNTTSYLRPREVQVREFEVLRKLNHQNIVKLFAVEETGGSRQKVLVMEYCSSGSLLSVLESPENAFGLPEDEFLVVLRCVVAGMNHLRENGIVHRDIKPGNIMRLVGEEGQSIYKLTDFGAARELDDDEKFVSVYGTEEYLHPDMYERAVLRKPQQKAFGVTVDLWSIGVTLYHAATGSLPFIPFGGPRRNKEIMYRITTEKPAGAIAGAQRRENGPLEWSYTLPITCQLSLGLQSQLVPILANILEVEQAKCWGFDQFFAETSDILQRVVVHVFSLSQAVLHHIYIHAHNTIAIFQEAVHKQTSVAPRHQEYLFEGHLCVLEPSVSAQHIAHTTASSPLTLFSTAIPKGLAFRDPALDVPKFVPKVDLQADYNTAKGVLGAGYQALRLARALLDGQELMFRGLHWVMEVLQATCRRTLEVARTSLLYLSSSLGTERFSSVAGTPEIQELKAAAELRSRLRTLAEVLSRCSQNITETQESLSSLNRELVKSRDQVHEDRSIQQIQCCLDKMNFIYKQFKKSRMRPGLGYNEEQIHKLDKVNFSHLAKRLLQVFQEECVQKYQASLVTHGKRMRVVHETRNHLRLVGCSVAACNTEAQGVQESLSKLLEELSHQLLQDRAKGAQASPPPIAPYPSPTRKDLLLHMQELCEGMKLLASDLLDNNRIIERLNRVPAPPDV
Particulars: at 0.1 µM.

The target of test [11] is T4, Inhibitor of nuclear factor kappa-B kinase subunit epsilon (Homo sapiens). Particulars: at 1 µM.
Test [12] has as its target T5, Serine/threonine-protein kinase Nek1 (Homo sapiens) (UniProt Q96PY6).
T5 sequence (whole entry): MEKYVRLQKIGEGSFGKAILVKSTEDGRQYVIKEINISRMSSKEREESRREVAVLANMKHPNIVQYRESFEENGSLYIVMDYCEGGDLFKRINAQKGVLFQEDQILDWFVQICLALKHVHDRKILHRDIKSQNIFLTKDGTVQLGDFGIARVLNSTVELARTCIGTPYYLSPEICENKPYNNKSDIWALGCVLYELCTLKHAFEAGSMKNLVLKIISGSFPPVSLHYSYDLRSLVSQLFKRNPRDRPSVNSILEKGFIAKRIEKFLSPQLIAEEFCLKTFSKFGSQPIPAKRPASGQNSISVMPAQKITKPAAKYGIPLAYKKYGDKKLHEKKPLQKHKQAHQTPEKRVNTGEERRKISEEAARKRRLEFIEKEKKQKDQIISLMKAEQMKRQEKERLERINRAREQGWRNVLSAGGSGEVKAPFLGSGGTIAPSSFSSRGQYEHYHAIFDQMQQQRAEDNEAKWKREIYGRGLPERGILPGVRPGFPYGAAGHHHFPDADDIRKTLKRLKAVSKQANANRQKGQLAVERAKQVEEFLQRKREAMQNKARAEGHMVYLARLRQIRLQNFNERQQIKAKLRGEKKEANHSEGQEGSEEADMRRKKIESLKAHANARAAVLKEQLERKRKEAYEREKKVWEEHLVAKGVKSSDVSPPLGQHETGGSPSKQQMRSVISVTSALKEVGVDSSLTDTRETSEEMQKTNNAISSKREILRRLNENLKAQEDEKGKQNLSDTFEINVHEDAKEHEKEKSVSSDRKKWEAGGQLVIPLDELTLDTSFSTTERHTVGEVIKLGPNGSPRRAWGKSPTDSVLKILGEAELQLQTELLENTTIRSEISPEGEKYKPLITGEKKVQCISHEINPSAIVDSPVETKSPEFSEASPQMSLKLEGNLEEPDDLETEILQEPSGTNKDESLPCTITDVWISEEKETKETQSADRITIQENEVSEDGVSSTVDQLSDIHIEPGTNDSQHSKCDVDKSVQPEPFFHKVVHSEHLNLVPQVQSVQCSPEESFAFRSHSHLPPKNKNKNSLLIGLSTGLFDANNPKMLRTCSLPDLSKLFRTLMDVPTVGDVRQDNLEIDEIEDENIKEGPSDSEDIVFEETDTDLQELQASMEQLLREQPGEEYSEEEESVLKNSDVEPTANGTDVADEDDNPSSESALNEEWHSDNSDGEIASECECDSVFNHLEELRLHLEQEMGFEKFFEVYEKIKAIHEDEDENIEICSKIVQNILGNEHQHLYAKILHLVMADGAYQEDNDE
Particulars: at 0.1 µM.

The target in test [13] is T5, Serine/threonine-protein kinase Nek1 (Homo sapiens). The note with it: at 1 µM.
Test [14] concerns the target T6, Serine/threonine-protein kinase Nek2 (Homo sapiens) (UniProt P51955).
T6 sequence (whole entry): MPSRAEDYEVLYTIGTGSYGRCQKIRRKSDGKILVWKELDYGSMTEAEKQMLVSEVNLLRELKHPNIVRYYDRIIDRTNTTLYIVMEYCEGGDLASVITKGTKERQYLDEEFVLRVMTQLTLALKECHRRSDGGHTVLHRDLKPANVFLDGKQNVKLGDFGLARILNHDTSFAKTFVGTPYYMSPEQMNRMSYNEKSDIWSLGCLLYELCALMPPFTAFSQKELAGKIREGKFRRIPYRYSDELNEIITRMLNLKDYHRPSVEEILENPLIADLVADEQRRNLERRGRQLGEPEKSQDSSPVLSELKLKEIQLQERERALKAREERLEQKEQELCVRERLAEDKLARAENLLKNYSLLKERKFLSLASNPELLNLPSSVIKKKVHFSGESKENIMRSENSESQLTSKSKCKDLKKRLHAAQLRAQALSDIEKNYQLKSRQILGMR
Particulars: at 0.1 µM.

For test [15], the target named is T6, Serine/threonine-protein kinase Nek2 (Homo sapiens). Particulars: at 1 µM.
Test [16] concerns the target Serine/threonine-protein kinase Nek6 (Homo sapiens) (UniProt Q9HC98). The note with it: at 0.1 µM.
The target is the same in test [17]. Particulars: at 1 µM.
Test [18] addresses Serine/threonine-protein kinase Nek7 (Homo sapiens) (UniProt Q8TDX7). The note with it: at 0.1 µM.
Test [19] has the same target. Particulars: at 1 µM.
Test [20] has as its target T7, Serine/threonine-protein kinase Nek9 (Homo sapiens) (UniProt Q8TD19).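 Also: reported value is the mean percent inhibition of NEK9.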
T7 sequence (whole entry): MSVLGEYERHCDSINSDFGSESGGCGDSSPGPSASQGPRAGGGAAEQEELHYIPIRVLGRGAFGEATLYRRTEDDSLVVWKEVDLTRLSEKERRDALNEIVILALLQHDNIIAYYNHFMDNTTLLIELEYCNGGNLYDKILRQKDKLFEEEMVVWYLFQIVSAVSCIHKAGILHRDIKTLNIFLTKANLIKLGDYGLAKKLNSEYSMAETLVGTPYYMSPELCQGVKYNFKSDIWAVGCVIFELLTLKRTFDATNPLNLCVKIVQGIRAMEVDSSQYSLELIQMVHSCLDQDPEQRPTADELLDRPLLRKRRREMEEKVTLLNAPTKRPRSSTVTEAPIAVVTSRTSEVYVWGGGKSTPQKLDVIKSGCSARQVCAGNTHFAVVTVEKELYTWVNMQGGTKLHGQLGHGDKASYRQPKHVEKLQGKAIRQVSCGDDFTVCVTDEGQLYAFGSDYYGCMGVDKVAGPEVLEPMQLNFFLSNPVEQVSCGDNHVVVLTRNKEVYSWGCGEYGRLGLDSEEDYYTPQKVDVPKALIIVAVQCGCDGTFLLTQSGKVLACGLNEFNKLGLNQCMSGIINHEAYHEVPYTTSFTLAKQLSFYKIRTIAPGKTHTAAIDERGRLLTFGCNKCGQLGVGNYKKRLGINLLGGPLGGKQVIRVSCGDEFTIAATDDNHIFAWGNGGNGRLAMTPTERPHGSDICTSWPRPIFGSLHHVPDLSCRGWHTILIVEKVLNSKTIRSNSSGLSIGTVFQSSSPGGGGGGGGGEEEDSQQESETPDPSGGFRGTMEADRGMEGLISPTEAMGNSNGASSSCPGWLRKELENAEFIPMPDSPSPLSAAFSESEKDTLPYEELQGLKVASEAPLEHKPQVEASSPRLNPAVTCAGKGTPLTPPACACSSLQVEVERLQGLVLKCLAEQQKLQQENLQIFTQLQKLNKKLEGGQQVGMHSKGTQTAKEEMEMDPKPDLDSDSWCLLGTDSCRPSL
The note with it: at 0.1 µM.

Serine/threonine-protein kinase Nek7 (Homo sapiens), sequence (Q8TDX7 whole entry, looked up): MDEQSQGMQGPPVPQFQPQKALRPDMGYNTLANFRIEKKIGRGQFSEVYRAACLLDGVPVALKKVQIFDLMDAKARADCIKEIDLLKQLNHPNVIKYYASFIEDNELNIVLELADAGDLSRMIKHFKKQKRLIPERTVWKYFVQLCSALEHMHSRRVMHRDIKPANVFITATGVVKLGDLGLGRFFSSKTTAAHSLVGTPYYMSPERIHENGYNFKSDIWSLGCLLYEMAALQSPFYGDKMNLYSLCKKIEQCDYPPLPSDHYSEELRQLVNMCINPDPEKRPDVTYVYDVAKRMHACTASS
Serine/threonine-protein kinase Nek6 (Homo sapiens), sequence (Q9HC98 whole entry): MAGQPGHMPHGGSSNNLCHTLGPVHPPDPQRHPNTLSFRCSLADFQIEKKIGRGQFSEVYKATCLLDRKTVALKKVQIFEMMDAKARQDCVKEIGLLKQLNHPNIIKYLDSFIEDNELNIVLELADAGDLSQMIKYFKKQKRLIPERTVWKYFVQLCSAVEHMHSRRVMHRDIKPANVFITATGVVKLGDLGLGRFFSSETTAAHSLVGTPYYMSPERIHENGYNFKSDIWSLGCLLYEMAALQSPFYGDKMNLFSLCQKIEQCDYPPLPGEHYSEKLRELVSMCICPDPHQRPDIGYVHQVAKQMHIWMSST
Casein kinase II subunit alpha (Homo sapiens), sequence (P68400 whole entry, looked up): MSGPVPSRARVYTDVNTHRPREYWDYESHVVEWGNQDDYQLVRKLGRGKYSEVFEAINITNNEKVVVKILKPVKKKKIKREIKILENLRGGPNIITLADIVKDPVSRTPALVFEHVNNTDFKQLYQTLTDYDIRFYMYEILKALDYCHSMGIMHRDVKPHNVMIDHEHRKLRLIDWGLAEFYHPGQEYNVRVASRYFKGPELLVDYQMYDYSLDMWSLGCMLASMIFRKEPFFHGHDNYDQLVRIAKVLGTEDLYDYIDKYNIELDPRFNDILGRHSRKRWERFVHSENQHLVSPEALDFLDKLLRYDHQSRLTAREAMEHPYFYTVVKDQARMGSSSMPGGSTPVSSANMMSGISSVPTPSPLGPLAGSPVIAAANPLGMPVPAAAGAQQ
Sphingosine kinase 1 (Homo sapiens), sequence (Q9NYA1 whole entry): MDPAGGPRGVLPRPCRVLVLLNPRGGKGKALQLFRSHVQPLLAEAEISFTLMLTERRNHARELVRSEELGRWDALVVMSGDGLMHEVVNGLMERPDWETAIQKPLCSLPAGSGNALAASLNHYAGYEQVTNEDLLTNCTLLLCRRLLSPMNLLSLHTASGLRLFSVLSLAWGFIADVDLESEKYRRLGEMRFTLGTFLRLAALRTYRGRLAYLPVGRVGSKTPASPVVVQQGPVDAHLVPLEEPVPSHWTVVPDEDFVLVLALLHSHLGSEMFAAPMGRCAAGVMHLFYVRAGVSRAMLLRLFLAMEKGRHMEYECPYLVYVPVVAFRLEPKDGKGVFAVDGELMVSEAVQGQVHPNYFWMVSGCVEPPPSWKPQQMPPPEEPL

In general, inhibition refers to the relative decrease from the control value, in per cent. As for `Cc1cccc2c1NC(=O)/C2=N\Nc1ccc(S(N)(=O)=O)cc1`, the inhibition in [1] was 1.88%; in [2], -0.11%; in test [3] it was 0.27%; in test [4], -0.53%; in test [5], 0.34%; in test [6] it was 2.87%. Moreover, the inhibition in [7] was 0.58%; in test [8], 2.93%; in [9], 3.79%; in test [10], 3.32%; in test [11], 3.85%; in [12], 1%. The inhibition in test [13] stood at 3.8%; in [14] it was 2.64%; in test [15] it was 2.64%; in test [16], 2.04%; in [17], 1.65%; in test [18] it was 2.43%. Further, the inhibition in test [19] came out at 2.36%; in test [20], 4.06%.
